# Experimental data from the supplement of paper PMC4022240.
# ± gives the standard deviation.
# T1: HaloTag-ATRX ADD domain (163-292)
# T1 chain: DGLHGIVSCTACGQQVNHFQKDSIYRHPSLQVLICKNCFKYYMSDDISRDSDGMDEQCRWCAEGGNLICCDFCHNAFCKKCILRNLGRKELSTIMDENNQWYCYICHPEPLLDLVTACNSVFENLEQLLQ
# How the values were obtained:
# Test in all cases: peptide microarray binding signal (635 nm), min-max normalized on array (fraction of array maximum); higher = stronger binding
# [1] = target: T1, HaloTag-ATRX ADD domain (163-292)
# Outline: (§1)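 Two probe formats were used for 1 h at 4°C: biotin-labelled HaloTag reader fusions (10 nM to 1 μM) with streptavidin-Alexa Fluor 647, and rabbit histone antibodies (1:10,000 to 1:2,000) with anti-rabbit Alexa 647. Both were applied to nitrocellulose arrays of histone 13-mer peptide–cellulose conjugates printed in triplicate with a Cy3 tracer and blocked overnight at 4°C. Signal was read at 635 nm and misprints at 532 nm on an Axon GenePix 4000B. Binding signal is expressed as the triplicate-spot mean intensity, min-max scaled for each library.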
# [2] = target: HaloTag-ING2 PHD (mouse Ing2 200-280)
# Outline: as §1
# [3] = target: anti-H3K4me3 antibody ab8580
# Outline: as §1
# [4] = target: anti-H3K9me3 antibody ab8898
# Outline: as §1
# [5] = peptide region: H4 38-50, peptide modifications: H4K44me2, binder concentration: 1:2,000 dilution
# [6] = peptide region: H4 38-50, peptide modifications: H4K44me2, binder concentration: 1:10,000 dilution
# [7] = peptide region: H4 38-50, peptide modifications: H4K44me2 H4R45me2a, binder concentration: 1:2,000 dilution
# [8] = peptide region: H4 38-50, peptide modifications: H4K44me2 H4R45me2a, binder concentration: 1:10,000 dilution
# [9] = peptide region: H4 38-50, peptide modifications: H4K44me1 H4R45me2s, binder concentration: 1:2,000 dilution
# [10] = peptide region: H4 38-50, peptide modifications: H4K44me1 H4R45me2s, binder concentration: 1:10,000 dilution
# [11] = peptide region: H4 16-28, peptide modifications: H4R23me2s, binder concentration: 1:2,000 dilution
# [12] = peptide region: H4 38-50, peptide modifications: H4K44me1 H4R45me2a, binder concentration: 1:2,000 dilution
# [13] = peptide region: H4 38-50, peptide modifications: H4K44me1 H4R45me2a, binder concentration: 1:10,000 dilution
# [14] = peptide region: H4 38-50, peptide modifications: H4K44me3 H4R45cit, binder concentration: 1:2,000 dilution
# [15] = peptide region: H4 38-50, peptide modifications: H4K44me3 H4R45cit, binder concentration: 1:10,000 dilution
# [16] = peptide region: H4 16-28, peptide modifications: H4R23me1, binder concentration: 1:2,000 dilution
# [17] = peptide region: H4 38-50, peptide modifications: H4K44me1 H4R45cit, binder concentration: 1:2,000 dilution
# [18] = peptide region: H4 38-50, peptide modifications: H4K44me1 H4R45cit, binder concentration: 1:10,000 dilution
# [19] = peptide region: H4 38-50, peptide modifications: H4K44ac H4R45me1, binder concentration: 1:2,000 dilution
# [20] = peptide region: H4 38-50, peptide modifications: H4K44ac H4R45me1, binder concentration: 1:10,000 dilution
# [21] = peptide region: H4 16-28, peptide modifications: H4R23me2a, binder concentration: 1:2,000 dilution
# [22] = peptide region: H4 38-50, peptide modifications: H4K44me3, binder concentration: 1:2,000 dilution
# [23] = peptide region: H4 38-50, peptide modifications: H4K44me3, binder concentration: 1:10,000 dilution
binder,measurement,setting,value
ARRGGVKRISGLI [H4 38-50 A R R G G V Kme2 R I S G L I],peptide microarray binding signal,"[1]; peptide region: H4 38-50, peptide modifications: H4K44me2, binder concentration: 50 nM",0.0141 ± 0.0019
same,peptide microarray binding signal,"[1]; peptide region: H4 38-50, peptide modifications: H4K44me2, binder concentration: 500 nM",0.0244 ± 0.00095
same,peptide microarray binding signal,"[2]; peptide region: H4 38-50, peptide modifications: H4K44me2, binder concentration: 10 nM",0.0118 ± 0.00032
same,peptide microarray binding signal,"[2]; peptide region: H4 38-50, peptide modifications: H4K44me2, binder concentration: 100 nM",0.0304 ± 0.0032
same,peptide microarray binding signal,[3]; [5],0.00204 ± 0.00018
same,peptide microarray binding signal,[3]; [6],0.00359 ± 0.00012
same,peptide microarray binding signal,[4]; [5],0.00169 ± 3e-05
same,peptide microarray binding signal,[4]; [6],0.00231 ± 5.5e-05
ARRGGVKRISGLI [H4 38-50 A R R G G V Kme2 Rme2a I S G L I],peptide microarray binding signal,"[1]; peptide region: H4 38-50, peptide modifications: H4K44me2 H4R45me2a, binder concentration: 50 nM",0.00665 ± 0.0002
same,peptide microarray binding signal,"[1]; peptide region: H4 38-50, peptide modifications: H4K44me2 H4R45me2a, binder concentration: 500 nM",0.00881 ± 0.00022
same,peptide microarray binding signal,"[2]; peptide region: H4 38-50, peptide modifications: H4K44me2 H4R45me2a, binder concentration: 10 nM",0.00859 ± 0.00016
same,peptide microarray binding signal,"[2]; peptide region: H4 38-50, peptide modifications: H4K44me2 H4R45me2a, binder concentration: 100 nM",0.0109 ± 0.00048
same,peptide microarray binding signal,[3]; [7],0.00187 ± 6e-05
same,peptide microarray binding signal,[3]; [8],0.00371 ± 0.00016
same,peptide microarray binding signal,[4]; [7],0.00208 ± 4.3e-05
same,peptide microarray binding signal,[4]; [8],0.00265 ± 9.3e-05
ARRGGVKRISGLI [H4 38-50 A R R G G V Kme Rme2s I S G L I],peptide microarray binding signal,"[1]; peptide region: H4 38-50, peptide modifications: H4K44me1 H4R45me2s, binder concentration: 50 nM",0.006019 ± 2.1e-05
same,peptide microarray binding signal,"[1]; peptide region: H4 38-50, peptide modifications: H4K44me1 H4R45me2s, binder concentration: 500 nM",0.00619 ± 0.00016
same,peptide microarray binding signal,"[2]; peptide region: H4 38-50, peptide modifications: H4K44me1 H4R45me2s, binder concentration: 10 nM",0.0119 ± 0.00057
same,peptide microarray binding signal,"[2]; peptide region: H4 38-50, peptide modifications: H4K44me1 H4R45me2s, binder concentration: 100 nM",0.0102 ± 0.0013
same,peptide microarray binding signal,[3]; [9],0.00185 ± 0.00022
same,peptide microarray binding signal,[3]; [10],0.00451 ± 0.00035
same,peptide microarray binding signal,[4]; [9],0.00219 ± 0.00017
same,peptide microarray binding signal,[4]; [10],0.0034 ± 0.00013
KRHRKVLRDNIQG [H4 16-28 K R H R K V L Rme2s D N I Q G],peptide microarray binding signal,"[1]; peptide region: H4 16-28, peptide modifications: H4R23me2s, binder concentration: 500 nM",0.000333 ± 1.9e-05
same,peptide microarray binding signal,"[2]; peptide region: H4 16-28, peptide modifications: H4R23me2s, binder concentration: 100 nM",0.000354 ± 1.5e-05
same,peptide microarray binding signal,[3]; [11],0.000849 ± 0.00028
same,peptide microarray binding signal,[4]; [11],1.51e-05 ± 1.7e-07
ARRGGVKRISGLI [H4 38-50 A R R G G V Kme Rme2a I S G L I],peptide microarray binding signal,"[1]; peptide region: H4 38-50, peptide modifications: H4K44me1 H4R45me2a, binder concentration: 50 nM",0.0254 ± 0.0015
same,peptide microarray binding signal,"[1]; peptide region: H4 38-50, peptide modifications: H4K44me1 H4R45me2a, binder concentration: 500 nM",0.016 ± 0.00078
same,peptide microarray binding signal,"[2]; peptide region: H4 38-50, peptide modifications: H4K44me1 H4R45me2a, binder concentration: 10 nM",0.0305 ± 0.00031
same,peptide microarray binding signal,"[2]; peptide region: H4 38-50, peptide modifications: H4K44me1 H4R45me2a, binder concentration: 100 nM",0.0275 ± 0.00071
same,peptide microarray binding signal,[3]; [12],0.00417 ± 0.00012
same,peptide microarray binding signal,[3]; [13],0.00987 ± 0.00037
same,peptide microarray binding signal,[4]; [12],0.00331 ± 7.1e-05
same,peptide microarray binding signal,[4]; [13],0.00974 ± 0.0007
ARRGGVKRISGLI [H4 38-50 A R R G G V Kme3 Rcit I S G L I],peptide microarray binding signal,"[1]; peptide region: H4 38-50, peptide modifications: H4K44me3 H4R45cit, binder concentration: 50 nM",0.0125 ± 0.00042
same,peptide microarray binding signal,"[1]; peptide region: H4 38-50, peptide modifications: H4K44me3 H4R45cit, binder concentration: 500 nM",0.0116 ± 0.0018
same,peptide microarray binding signal,"[2]; peptide region: H4 38-50, peptide modifications: H4K44me3 H4R45cit, binder concentration: 10 nM",0.00836 ± 0.00091
same,peptide microarray binding signal,"[2]; peptide region: H4 38-50, peptide modifications: H4K44me3 H4R45cit, binder concentration: 100 nM",0.00588 ± 0.0012
same,peptide microarray binding signal,[3]; [14],0.00387 ± 0.00082
same,peptide microarray binding signal,[3]; [15],0.00502 ± 0.00084
same,peptide microarray binding signal,[4]; [14],0.00444 ± 0.00077
same,peptide microarray binding signal,[4]; [15],0.00467 ± 0.00024
KRHRKVLRDNIQG [H4 16-28 K R H R K V L Rme D N I Q G],peptide microarray binding signal,"[1]; peptide region: H4 16-28, peptide modifications: H4R23me1, binder concentration: 500 nM",0.000143 ± 4.6e-06
same,peptide microarray binding signal,"[2]; peptide region: H4 16-28, peptide modifications: H4R23me1, binder concentration: 100 nM",0.000354 ± 4.1e-06
same,peptide microarray binding signal,[3]; [16],0.000132 ± 1.5e-06
same,peptide microarray binding signal,[4]; [16],1.51e-05 ± 1.7e-07
ARRGGVKRISGLI [H4 38-50 A R R G G V Kme Rcit I S G L I],peptide microarray binding signal,"[1]; peptide region: H4 38-50, peptide modifications: H4K44me1 H4R45cit, binder concentration: 50 nM",0.00502 ± 0.00054
same,peptide microarray binding signal,"[1]; peptide region: H4 38-50, peptide modifications: H4K44me1 H4R45cit, binder concentration: 500 nM",0.0041 ± 5.8e-05
same,peptide microarray binding signal,"[2]; peptide region: H4 38-50, peptide modifications: H4K44me1 H4R45cit, binder concentration: 10 nM",0.00603 ± 0.00023
same,peptide microarray binding signal,"[2]; peptide region: H4 38-50, peptide modifications: H4K44me1 H4R45cit, binder concentration: 100 nM",0.00652 ± 0.0007
same,peptide microarray binding signal,[3]; [17],0.00106 ± 0.00014
same,peptide microarray binding signal,[3]; [18],0.0016 ± 2.7e-05
same,peptide microarray binding signal,[4]; [17],0.00074 ± 1.7e-05
same,peptide microarray binding signal,[4]; [18],0.00133 ± 2.3e-05
ARRGGVKRISGLI [H4 38-50 A R R G G V Kac Rme I S G L I],peptide microarray binding signal,"[1]; peptide region: H4 38-50, peptide modifications: H4K44ac H4R45me1, binder concentration: 50 nM",0.0131 ± 0.00062
same,peptide microarray binding signal,"[1]; peptide region: H4 38-50, peptide modifications: H4K44ac H4R45me1, binder concentration: 500 nM",0.01695 ± 5.7e-05
same,peptide microarray binding signal,"[2]; peptide region: H4 38-50, peptide modifications: H4K44ac H4R45me1, binder concentration: 10 nM",0.0235 ± 0.0022
same,peptide microarray binding signal,"[2]; peptide region: H4 38-50, peptide modifications: H4K44ac H4R45me1, binder concentration: 100 nM",0.048 ± 0.0095
same,peptide microarray binding signal,[3]; [19],0.00338 ± 0.00048
same,peptide microarray binding signal,[3]; [20],0.00685 ± 0.0005
same,peptide microarray binding signal,[4]; [19],0.00296 ± 0.00039
same,peptide microarray binding signal,[4]; [20],0.00306 ± 4.5e-05
KRHRKVLRDNIQG [H4 16-28 K R H R K V L Rme2a D N I Q G],peptide microarray binding signal,"[1]; peptide region: H4 16-28, peptide modifications: H4R23me2a, binder concentration: 500 nM",0.0285 ± 0.039
same,peptide microarray binding signal,"[2]; peptide region: H4 16-28, peptide modifications: H4R23me2a, binder concentration: 100 nM",0.000425 ± 4.9e-06
same,peptide microarray binding signal,[3]; [21],7.55e-05 ± 8.5e-07
same,peptide microarray binding signal,[4]; [21],0
ARRGGVKRISGLI [H4 38-50 A R R G G V Kme3 R I S G L I],peptide microarray binding signal,"[1]; peptide region: H4 38-50, peptide modifications: H4K44me3, binder concentration: 50 nM",0.00367 ± 6.4e-05
same,peptide microarray binding signal,"[1]; peptide region: H4 38-50, peptide modifications: H4K44me3, binder concentration: 500 nM",0.00671 ± 0.00031
same,peptide microarray binding signal,"[2]; peptide region: H4 38-50, peptide modifications: H4K44me3, binder concentration: 10 nM",0.00859 ± 9.7e-05
same,peptide microarray binding signal,"[2]; peptide region: H4 38-50, peptide modifications: H4K44me3, binder concentration: 100 nM",0.0129 ± 0.00014
same,peptide microarray binding signal,[3]; [22],0.00104 ± 4.6e-05
same,peptide microarray binding signal,[3]; [23],0.0016 ± 2.7e-05
same,peptide microarray binding signal,[4]; [22],0.0011 ± 0.0001
same,peptide microarray binding signal,[4]; [23],0.00161 ± 5.6e-05
